Hits are enriched below; roughly 6.1% of the tested compounds scored in any of these assays.
D3 antag: antagonists of human D3 dopamine receptor | P35462 | D3R cells, DiscoveRx beta-arrestin luminescence, antagonist mode; hits give low values | max response, negative = inhibition, % | 360,000 compounds, 2.5% hits | AID 652054; in the data active = max response below about -50%; inconclusive = no clear call, values can overlap the other calls; also: % is scaled to controls: 0 for no effect and ±100 for the full control effect
Target sequence (P35462 whole entry, looked up): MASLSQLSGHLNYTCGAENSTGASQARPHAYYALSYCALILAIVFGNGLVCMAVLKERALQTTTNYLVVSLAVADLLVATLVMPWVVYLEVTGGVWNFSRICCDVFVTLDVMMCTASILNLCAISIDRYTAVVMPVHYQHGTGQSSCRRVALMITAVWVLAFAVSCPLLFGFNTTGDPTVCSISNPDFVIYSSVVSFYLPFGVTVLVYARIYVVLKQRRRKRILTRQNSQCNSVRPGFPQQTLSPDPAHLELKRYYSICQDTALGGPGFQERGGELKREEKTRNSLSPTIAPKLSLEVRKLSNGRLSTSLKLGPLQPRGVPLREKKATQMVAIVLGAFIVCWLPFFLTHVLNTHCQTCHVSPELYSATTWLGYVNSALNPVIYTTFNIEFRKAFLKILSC
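Cells plated overnight at 1500 cells/well, then exposed to library compounds with dopamine controls for 90 minutes at 37 degrees C. DiscoveRx reagent added for 30–60 minutes at room temperature; luminescence read, quantitative HTS format.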
D1 ag: activates the human D1 dopamine receptor; P21728; HEK293 T-REx D1 cells, calcium flux, agonist mode; activation, % at 2 µM; 360,000 compounds, 1% hits; AID 504660; in the data active = activation above about 30%; also: 0% is about no effect
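Inducible HEK293 T-REx D1 cells, force-coupled to calcium signalling, were plated at 4000 cells/well with tetracycline and held overnight at 30 C. After no-wash calcium dye loading, compound-evoked calcium rise over 180 s flagged agonists.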
D1 potentiator: enhances dopamine response at the human D1 receptor; AID 504651; potentiation, % at 10 µM; P21728; HEK293 TREx D1 cells, calcium flux, dopamine EC20 potentiation; 360,000 compounds, 0.036% hits; in the data active = potentiation above about 30%; also: 0% is about no effect
DRD3 agonist: agonists of human D3 dopamine receptor; P35462; D3R DiscoveRx beta-arrestin cells, luminescence, 90 min; max activation, %; 410,000 compounds, 0.58% hits; AID 652048; in the data active = max activation above about 30%; also: 0% is about no effect
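Cells at 1500/well, incubated overnight, then treated with pinned compounds (dopamine as control) for 90 min at 37 degrees C. DiscoveRx reagent added for 30 - 60 minutes at room temperature; luminescence read.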
D1 antag: antagonists of human D1 dopamine receptor | P21728 | activity change, negative = inhibition, % at 10 µM | HEK293 TREx D1 cells, calcium flux, dopamine EC80; hits give low values | 360,000 compounds, 3.2% hits | AID 504652; in the data active = activity change below about -30%; also: % is scaled to controls: 0 for no effect and ±100 for the full control effect
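HEK293 T-REx cells expressing inducible, force-coupled D1 receptor; no-wash Ca dye, 30–90 min RT. Cmpd → 180 s read at 1 Hz → EC80 DA → 180 s read.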
* marks the source's active call; other numbers are inactive results; ! = a repeat was not active.

CC(CCc1ccc(O)cc1)N1CCC(Oc2ccc(C(=O)N3CCCC3)cc2)CC1 (configuration not stated) was read as D3 antag 4.5, D1 ag 4.8, D1 potentiator -4.7, DRD3 agonist 73.2* and D1 antag -0.6.
CS(=O)(=O)Nc1cccc2cccnc12 was read as D3 antag -56.9*, D1 ag 0.1, D1 potentiator -4.3, DRD3 agonist -16.6 and D1 antag -2.9.
Cc1ccc(S(=O)(=O)NCc2ccc(C(=O)NCCN(Cc3ccccc3)C(C)C)cc2)cc1 was read as D3 antag -78.7*, D1 ag 22.5, D1 potentiator -2.9, DRD3 agonist -18.7 and D1 antag -25.6.
Screening CC(Oc1ccccc1F)C(=O)N1CCC(c2nc3ccccc3o2)CC1 (configuration not stated) returned D1 ag 2.9, D1 potentiator -0.4, DRD3 agonist 3.1 and D1 antag -3.3.
For Cc1ccc(-c2cc3c(N4CCN(c5cc(C)ccc5C)CC4)nccn3n2)cc1 the results were D1 ag 0.3, D1 potentiator 1.6, DRD3 agonist -1.6 and D1 antag -3.7.
Screening CCCN(Cc1cccs1)C(=O)Nc1cc(C)ccc1OC returned D1 ag -0.5, D1 potentiator 0.8, DRD3 agonist 0.1 and D1 antag 2.1.
Screening CCc1nn(CC(=O)NCc2ccco2)c(=O)c2cc3cc(F)ccc3n12 returned D1 ag 6.2, D1 potentiator 2.5, DRD3 agonist 7.8 and D1 antag 23.3.
`CCOc1ccc(NCc2cccn2-c2nnc(N3CCC(C(=O)NCCc4ccc(OCC)c(OCC)c4)CC3)s2)cc1` gave D1 ag -0.3, D1 potentiator -6.0, DRD3 agonist 3.5 and D1 antag -13.3.
For O=C(Cc1cc(=O)[nH][nH]1)N/N=C/c1ccccc1Cl the results were D3 antag -8.9, D1 ag 3.1, D1 potentiator -4.2, DRD3 agonist -2.6 and D1 antag 13.3.
`Cc1oc(-c2cccs2)nc1CN1CCC(c2ccccc2)CC1` gave D3 antag -90.6*, D1 ag 0.7, D1 potentiator -2.2, DRD3 agonist -27.1 and D1 antag 1.6.
Screening COc1cccc(NC(=O)CCNS(=O)(=O)c2ccc(Br)s2)c1 returned D3 antag 0.0, D1 ag 3.2, D1 potentiator 5.9, DRD3 agonist -7.4 and D1 antag -36.7*!.
For CN(Cc1ccccc1)CC(O)COc1ccc(CNCc2ccc(Cl)s2)cc1 (configuration not stated) the results were D3 antag inconclusive, D1 ag 54.4*, D1 potentiator -5.2, DRD3 agonist -1.7 and D1 antag -40.7*.
For Cc1ccc(Nc2nc(-c3c(C)nc4ccccn34)cs2)cc1 the results were D3 antag 12.9, D1 ag 2.0, D1 potentiator -6.0, DRD3 agonist 7.0 and D1 antag -47.7*.
Screening Cc1cccc(C(=O)NNc2ncnc3c2cnn3-c2ccc(C)c(Cl)c2)c1 returned D1 ag -3.0, D1 potentiator 0.3, DRD3 agonist -9.7 and D1 antag -1.1.
For CCC(C)(C)c1ccc(OCCCC[n+]2ccccc2)c(C(C)(C)CC)c1 the results were D3 antag -5.1, D1 ag 165.8*, D1 potentiator -10.9, DRD3 agonist -3.5 and D1 antag -3.5.
`CCSc1ccccc1C(=O)N1CCN(c2nc3ccccc3s2)CC1` gave D1 ag 31.1*, D1 potentiator 8.4 and DRD3 agonist -9.0.
O=C(Nc1ccc(F)cc1)c1sc(Cl)nc1-c1ccccc1 was read as D3 antag 3.9, D1 ag -1.2, D1 potentiator 1.2, DRD3 agonist 3.2 and D1 antag 16.2.
Screening Cc1csc2cc(-c3cccc([N+](=O)[O-])c3)c(-c3cccc([N+](=O)[O-])c3)c[n+]12 returned D3 antag -60.6*, D1 ag 0.1, D1 potentiator 2.5, DRD3 agonist -23.1 and D1 antag -8.5.
Screening COc1ccc(CCN(C)CC(O)COc2c(C)ccc(C)c2C)cc1OC (configuration not stated) returned D3 antag -21.6, D1 ag 33.7*, D1 potentiator -6.8, DRD3 agonist -11.9 and D1 antag -15.6.
`Cc1ccc(C)c(NC(=O)C(=O)NCCc2c[nH]c3ccccc23)c1` gave D3 antag 1.9, D1 ag 1.7, D1 potentiator -12.4, DRD3 agonist 9.0 and D1 antag 8.3.
Cc1cc(N2CCOCC2)nc(SCC(=O)c2ccccc2)n1 was read as D3 antag 10.2, D1 ag 0.3, D1 potentiator -2.8, DRD3 agonist 10.0 and D1 antag 4.9.
Screening Cc1nc(C(=O)NNC(=O)c2ccccc2)c(C(F)(F)F)o1 returned D3 antag 0.1, D1 ag 1.5, D1 potentiator 0.6, DRD3 agonist 4.4 and D1 antag 18.9.
Screening Cc1nn(C)cc1C=NCCOCc1ccccc1 returned D3 antag -12.7, D1 ag 1.4, D1 potentiator -6.2, DRD3 agonist 1.6 and D1 antag -31.6*.
COc1ccc(CN2CCCC(C(=O)c3ccc4c(c3)OCO4)C2)c(F)c1 (configuration not stated) was read as D3 antag -59.3*, D1 ag 10.0, D1 potentiator -15.3, DRD3 agonist -3.6 and D1 antag -22.5.
For O=C(O)c1cccc(NC(=O)c2cccc(S(=O)(=O)Nc3cccc([N+](=O)[O-])c3)c2)c1 the results were D3 antag 0.1, D1 ag 0.2, D1 potentiator 16.5, DRD3 agonist 6.5 and D1 antag -0.6.
`CCN(CC)CCn1c(NCc2cccc(OC)c2)nc2ccccc21` gave D3 antag -85.9*, D1 ag 3.0, D1 potentiator -12.2, DRD3 agonist -6.6 and D1 antag -0.5.
Screening CSc1cccc(CN2CCC(CCC(=O)NC3CC3)CC2)c1 returned D3 antag inconclusive, D1 ag 2.9, D1 potentiator -4.2, DRD3 agonist -5.8 and D1 antag -49.5*.
Screening COc1ccc(C(CC(=O)Nc2cccc(C)c2C)N2Cc3ccccc3C2=O)cc1 (configuration not stated) returned D1 ag 1.2, D1 potentiator 2.5, DRD3 agonist -9.6 and D1 antag 0.9.
For Cn1c2ccccc2c(=O)c2c(=O)n(C3CCCCCC3)c(C3CCCCC3)nc21 the results were D3 antag -15.0, D1 ag 121.0*, D1 potentiator 5.3, DRD3 agonist -4.4 and D1 antag -27.4.
